For 8 compounds, growth results are on record in PubChem BioAssay (NCI).

Test systems include NCI-H23 lung; NCI-H226 lung; NCI-H322M lung; HOP-62 NSCLC; NCI-H460 lung; HOP-92 NSCLC; NCI-H522 lung; A549/ATCC NSCLC; 786-0 renal; COLO 205 colon; DU-145 prostate; K-562 leukemia; MALME-3M melanoma; MDA-MB-231 breast; RXF 393 renal; SF-268 CNS; SF-295 CNS; SF-539 CNS; UACC-257 melanoma; M14 melanoma.
Holding throughout (assay): NCI-60 one-dose screen, 48 h (100 = growth as untreated, 0 = no growth, -100 = all killed)
Settings in all cases: 10 µM unless noted

Molecules are shown by their SMILES. Values joined by “and” are separate entries in the source; they are usually repeats but may differ in a detail not shown here. Equal entries are not always repeated. About 83,000 compounds went through this panel and 20% of them were active in at least one assay; those are over-represented in the sample as a whole.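 Treatment: one concentration, 48 hours, 96-well format. Scoring: percent growth, with anything below 10 considered active.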 A structure can be active in one record and inactive in another. Active and inactive are the calls of the source.

With `O=[N+]([O-])c1ccc(Oc2ccccc2Cl)c([N+](=O)[O-])c1`, the growth was 73.9% (inactive) with NCI-H23 lung; 83.8% (inactive) with NCI-H226 lung; 97.8% (inactive) in the experiment with NCI-H322M lung; 99.4% (inactive) with HOP-62 NSCLC; 105% (inactive) in the experiment on NCI-H460 lung; 83.7% (inactive) in the experiment with HOP-92 NSCLC. The growth with NCI-H522 lung is 73.8% (inactive); in the experiment with A549/ATCC NSCLC, 92.7% (inactive); in the experiment on 786-0 renal it was 83.7% (inactive); in the experiment on COLO 205 colon it was 112% (inactive); with DU-145 prostate it was 89% (inactive); with K-562 leukemia, 17.4% (inactive). The growth in the experiment on MALME-3M melanoma is 85.5% (inactive); in the experiment on MDA-MB-231 breast it was 75.5% (inactive); in the experiment on RXF 393 renal it was 86.7% (inactive); with SF-268 CNS, 84.9% (inactive); with SF-295 CNS it was 102% (inactive); with SF-539 CNS, 94.6% (inactive). Besides, the results for the growth in the experiment with UACC-257 melanoma and with M14 melanoma were 89.8% (inactive) and 86.2% (inactive), respectively.
As for `CCCCCCCCCCCC1=NCCCN1CCCC`, the growth is 94.2% (inactive) in the experiment on NCI-H23 lung; 103% (inactive) in the experiment on NCI-H226 lung; 98.1% (inactive) in the experiment on NCI-H322M lung; 94.6% (inactive) in the experiment with HOP-62 NSCLC; 101% (inactive) with NCI-H460 lung; 74.8% (inactive) with HOP-92 NSCLC. Further, the growth in the experiment with NCI-H522 lung was 97.6% (inactive); in the experiment on A549/ATCC NSCLC, 97.6% (inactive); in the experiment on 786-0 renal, 99.1% (inactive); in the experiment on COLO 205 colon, 98% (inactive); with DU-145 prostate it was 103% (inactive); in the experiment on K-562 leukemia it was 80.3% (inactive). Also, the growth is 106% (inactive) with MALME-3M melanoma; 78.8% (inactive) in the experiment with MDA-MB-231 breast; 122% (inactive) with RXF 393 renal; 101% (inactive) in the experiment on SF-268 CNS; 101% (inactive) in the experiment with SF-295 CNS; 110% (inactive) in the experiment on SF-539 CNS. In addition, the growth in the experiment with UACC-257 melanoma was 92.3% (inactive); in the experiment on M14 melanoma, 100% (inactive).
In the case of `Cn1c(-c2ccccc2)c(/C=C/C2=[N+](C)c3ccccc3C2(C)C)c2ccccc21`, the growth is 7.45% (active) with NCI-H23 lung; 13.5% (inactive) with NCI-H226 lung; 50.3% (inactive) in the experiment on NCI-H322M lung; 10.2% (inactive) in the experiment on HOP-62 NSCLC; 2.46% (active) in the experiment with NCI-H460 lung; -17.1% (active) in the experiment on HOP-92 NSCLC. Further, the growth is -28.6% (active) in the experiment on NCI-H522 lung; 6.27% (active) in the experiment with A549/ATCC NSCLC; 24.2% (inactive) in the experiment with 786-0 renal; -83.9% (active) in the experiment on COLO 205 colon; 20.2% (inactive) with DU-145 prostate; 6.23% (active) in the experiment with K-562 leukemia. Also, the growth with MALME-3M melanoma is -6.21% (active); in the experiment with MDA-MB-231 breast, 15.6% (inactive); in the experiment with RXF 393 renal, 35.2% (inactive); in the experiment with SF-268 CNS, 18% (inactive); in the experiment with SF-295 CNS, 11.8% (inactive); in the experiment with SF-539 CNS, 11.9% (inactive). Also, in the experiment on UACC-257 melanoma, the growth was -51.5% (active).
Regarding `Cc1cc2cccnc2c2ncccc12`, the growth was 18.7% (inactive) in the experiment with NCI-H23 lung; -2.12% (active) with NCI-H226 lung; 40.4% (inactive) in the experiment on NCI-H322M lung; 12% (inactive) in the experiment on HOP-62 NSCLC; 0.789% (active) in the experiment on NCI-H460 lung; 44.6% (inactive) in the experiment with HOP-92 NSCLC. Also, the growth was 22.1% (inactive) in the experiment on NCI-H522 lung; 12.3% (inactive) in the experiment on A549/ATCC NSCLC; 18.9% (inactive) with 786-0 renal; 9.8% (active) in the experiment with COLO 205 colon; 20.7% (inactive) with DU-145 prostate; 14.3% (inactive) in the experiment on K-562 leukemia. The growth was 49.3% (inactive) in the experiment with MALME-3M melanoma; 44.2% (inactive) with MDA-MB-231 breast; 13.3% (inactive) with RXF 393 renal; 15.9% (inactive) with SF-268 CNS; 28.5% (inactive) with SF-295 CNS; 13% (inactive) in the experiment with SF-539 CNS. For the same compound, in the experiment on UACC-257 melanoma, the growth was -1.02% (active).
`C[C@@]1(CO)[C@H](O)CC[C@@]2(C)[C@H]1CC[C@H]1C[C@@H]3C[C@@]12CC[C@@]3(O)COC(=O)CN`: the growth is 21.5% (inactive) with NCI-H23 lung; 62% (inactive) in the experiment on NCI-H226 lung; 78.1% (inactive) in the experiment on NCI-H322M lung; 37.6% (inactive) in the experiment on HOP-62 NSCLC; 12% (inactive) in the experiment on NCI-H460 lung; 45.4% (inactive) in the experiment with HOP-92 NSCLC. For the same compound, the growth in the experiment on NCI-H522 lung is 49% (inactive); with A549/ATCC NSCLC, 3.43% (active); in the experiment on 786-0 renal, 14.9% (inactive); in the experiment on COLO 205 colon it was 47% (inactive); with DU-145 prostate, 9.57% (active); with K-562 leukemia, 34.2% (inactive). The growth is 77.4% (inactive) with MALME-3M melanoma; 92% (inactive) in the experiment on MDA-MB-231 breast; 5.23% (active) with RXF 393 renal; 50.5% (inactive) in the experiment with SF-268 CNS; 8.57% (active) in the experiment with SF-295 CNS; -13.9% (active) in the experiment on SF-539 CNS. Besides, the values for the growth in the experiment on UACC-257 melanoma and with M14 melanoma were 21% (inactive) and 42.4% (inactive), respectively.
Turning to `C[n+]1ccccc1C[n+]1ccccc1`, the growth in the experiment with NCI-H23 lung was 106% (inactive); with NCI-H226 lung it was 108% (inactive); in the experiment with NCI-H322M lung, 128% (inactive); in the experiment on HOP-62 NSCLC, 100% (inactive); with NCI-H460 lung, 115% (inactive); with HOP-92 NSCLC, 101% (inactive). In addition, the growth with NCI-H522 lung is 111% (inactive); with A549/ATCC NSCLC it was 107% (inactive); with 786-0 renal it was 108% (inactive); with COLO 205 colon, 114% (inactive); in the experiment with DU-145 prostate, 114% (inactive); with K-562 leukemia it was 87.8% (inactive). For the same compound, the growth is 118% (inactive) in the experiment with MALME-3M melanoma; 122% (inactive) in the experiment on MDA-MB-231 breast; 115% (inactive) in the experiment with RXF 393 renal; 96.8% (inactive) in the experiment on SF-268 CNS; 114% (inactive) in the experiment with SF-295 CNS; 106% (inactive) in the experiment on SF-539 CNS. Further, the growth with UACC-257 melanoma was 112% (inactive).
In the case of `OC(c1cc(-c2ccc(C(F)(F)F)cc2)nc(C(F)(F)F)c1)C1CCCCN1` (stereo unspecified), the growth is 23.4% (inactive) and -44.7% (active) and 62.5% (inactive) in the experiment with NCI-H23 lung; -7.1% (active) and -6.47% (active) and 43.1% (inactive) in the experiment on NCI-H226 lung; 48.2% (inactive) and 29.8% (inactive) and 70.3% (inactive) in the experiment on NCI-H322M lung; -69.8% (active) and -89.1% (active) and 57.1% (inactive) in the experiment with HOP-62 NSCLC; -77.9% (active) and -77.2% (active) and -47.9% (active) with NCI-H460 lung; -18.8% (active) and -58.7% (active) and 36.3% (inactive) with HOP-92 NSCLC. Also, the growth in the experiment with NCI-H522 lung was -67.2% (active) and -80.1% (active) and 9.35% (active); in the experiment on A549/ATCC NSCLC, -43% (active) and -44.5% (active) and 35.6% (inactive); in the experiment on 786-0 renal, -48.8% (active) and -82.2% (active) and 27% (inactive); with COLO 205 colon it was -90.1% (active) and -85.4% (active) and -79.8% (active); in the experiment on DU-145 prostate, -16.1% (active) and -94.1% (active) and 32.1% (inactive); in the experiment with K-562 leukemia, -47.5% (active) and -65.5% (active) and -27.9% (active). Moreover, the growth in the experiment on MALME-3M melanoma was 22% (inactive) and -88.6% (active) and 60.1% (inactive); with MDA-MB-231 breast, -57.8% (active) and -85.1% (active) and -19% (active); in the experiment with RXF 393 renal, -94.4% (active) and -93% (active) and 39% (inactive); with SF-268 CNS it was -42.1% (active) and -39.4% (active) and 29.8% (inactive); with SF-295 CNS it was 188% (inactive); with SF-539 CNS it was -41.7% (active) and -76.5% (active) and 40.2% (inactive). Besides, the growth in the experiment on UACC-257 melanoma was -68.6% (active) and 68.3% (inactive) and -8.76% (active); in the experiment with M14 melanoma it was -77% (active) and -84.3% (active) and -76.6% (active).
With `CCN(CC)CC(O)c1cc(-c2ccc(Cl)cc2)nc2cc(Cl)ccc12` (stereo unspecified), the growth was 70.8% (inactive) in the experiment on NCI-H23 lung; 78.5% (inactive) in the experiment with NCI-H226 lung; 79.2% (inactive) with NCI-H322M lung; 54.6% (inactive) with HOP-62 NSCLC; -0.34% (active) in the experiment on NCI-H460 lung; 19.3% (inactive) in the experiment on HOP-92 NSCLC. Also, the growth with NCI-H522 lung was -70.4% (active); with A549/ATCC NSCLC, 14.6% (inactive); in the experiment on 786-0 renal, 46.3% (inactive); with COLO 205 colon, -73% (active); in the experiment with DU-145 prostate, 17.9% (inactive); in the experiment on K-562 leukemia it was -27.2% (active). Besides, the growth was 43% (inactive) in the experiment with MALME-3M melanoma; -3.65% (active) in the experiment with MDA-MB-231 breast; 28.9% (inactive) in the experiment on RXF 393 renal; 42.1% (inactive) with SF-268 CNS; 31.7% (inactive) with SF-295 CNS; 18% (inactive) in the experiment on SF-539 CNS. Further, the growth with UACC-257 melanoma was -59.8% (active).
